Data on 20 molecules can be found in PubChem BioAssay AID1468 (National Center for Advancing Translational Sciences (NCATS), 2008).

“And” between values parts separate entries of the source, which are not always exact repeats. Equal values may be shown once. Hit rate of the full screen: of about 280,000 compounds, about 1,100 (0.39%) were called active. A call without a number means that no potency is given here. Roughly 7% stayed inconclusive and do not appear here. Calls follow the shape of the dose curve; as a rule, active = well fitted inhibition curve with a large enough effect; inconclusive = small, poorly fitted or top-dose-only effect, or effect the other way; inactive = flat fitted curve, though single readings scatter. This excerpt belongs to a sample that is enriched for actives.
Potency is read from the fitted curve at half-maximal effect.

Chain of Microtubule-associated protein tau (Homo sapiens) (P10636 561-689 P618L limits assumed): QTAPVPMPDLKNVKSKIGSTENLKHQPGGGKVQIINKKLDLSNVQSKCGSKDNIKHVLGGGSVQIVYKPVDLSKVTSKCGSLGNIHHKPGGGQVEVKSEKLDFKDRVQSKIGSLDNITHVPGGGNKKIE

The target of this assay is Microtubule-associated protein tau (Homo sapiens) (UniProt P10636). Kind of assay: qHTS for Inhibitors of Tau Fibril Formation, Fluorescence Polarization. Also: nearly all actives have a fitted effect of over 55% in size. The note with it: K18 P301L tau heparin fibrillization, Alexa594 FP, 6 h; series mostly up to 57.7 µM. In short, it runs like this:
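Recombinant K18 P301L […], labeled with Alexa 594 at 0.24 uM over 15 uM unlabeled; heparin inducer 20 uM final; 37 C, 6 hr; FP endpoint.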
Consider `Nc1ccc2nc3c(=O)[nH]c(=S)[nH]c3nc2c1`, for which the Potency is 2.24 µM (active). With `CCN(CC)CCNC(=O)c1cc2c(=O)oc3ccc(C)cc3c2s1`, the Potency entry was “inactive”. The result for `Cc1ccc(S(=O)(=O)c2ccc(Oc3ccccc3)cc2)cc1` reads “inactive”; that for `Cc1ccc(-c2nnc(SCC(=O)NCc3ccccc3)nc2-c2ccc(C)cc2)cc1`, “inactive”; that for `Oc1ccc2ccccc2c1C=Nc1ccccc1`, “inactive”. In the case of `CCN(CC(=O)NCCc1ccccc1)S(=O)(=O)c1ccc(C)cc1` it was “inactive”.

With `CN(C)c1cccc(C(=O)Nc2nc3ccc(S(=O)(=O)NC(C)(C)C)cc3s2)c1`, the Potency entry was “inactive”. As to `COc1ccc(OC)c(-c2noc(N3CCN(c4cc(Cl)ccc4C)CC3)n2)c1`, the Potency entry was “inactive”. In the case of `Cc1ccccc1CN1CCC(CNC(=O)c2cc3ccc4cccnc4c3[nH]2)CC1` it was “inactive”; in that of `Cc1ccc(S(=O)(=O)N2CCCc3cc(NS(=O)(=O)c4cc(C)ccc4C)ccc32)cc1`, “inactive”; in that of `COc1ccc(OC)c(C2C3=C(N=c4s/c(=C\c5cccc(O)c5)c(=O)n42)c2ccccc2CC3)c1` (stereo not given), 22.4 µM (active). The result for `Cc1nc(SCCOc2ccc(Cl)cc2)[nH]c(=O)c1Cc1ccccc1` reads “inactive”. In the case of `O=C(c1cccnc1)N(c1cc2sc(=O)oc2c2ccccc12)S(=O)(=O)c1ccccc1`, the Potency was 17.8 µM (active). The result for `Cc1cc(C)c(NC(=O)Cn2c(SCC(=O)NCc3ccccc3)nc3ccccc32)c(C)c1` reads “inactive”; that for `CCc1ccc(CN(Cc2ccco2)C(=O)COc2ccc(Cl)c(C)c2)cc1`, “inactive”; that for `N#C/C(=C\c1ccccc1C(F)(F)F)C(=O)Nc1ccccc1F`, “inactive”. In the case of `COc1ccc(S(=O)(=O)NCc2cccn2Cc2cccc(C)c2)cc1Cl` it was “inactive”; in that of `CC(NC(=O)c1cc(Sc2ccc(F)cc2F)nc2ccccc12)c1ccccc1` (stereo not given), “inactive”; in that of `CCN(CC)S(=O)(=O)c1ccc2[nH]cc(C(=O)NCCc3ccccc3)c(=O)c2c1`, 12.6 µM (active) and 14.1 µM (active).

With `Cc1ccc(Cn2cc(CCC(=O)NCc3ccc(OC(C)C)cc3)c3ccccc32)cc1`, the Potency result is “inactive”.
